This note sets out measurements from PubChem BioAssay (NCI).

Experiment [1] in a line: NCI Yeast Anticancer Drug Screen. Data for the rad50 strain (AID 155).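 Also: 0% = growth of vehicle-only cultures of the same strain.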 To be noted: S. cerevisiae rad50 strain growth inhibition, hits give high values. In outline: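 Compounds were tested on a yeast strain with an engineered DNA damage repair alteration; the reported value is growth inhibition normalised to vehicle treatment.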
Experiment [2] in a line: NCI Yeast Anticancer Drug Screen. Data for the mec2-1 strain (AID 157). Conditions: S. cerevisiae mec2-1 strain, hits give high values. In outline:
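Readout is yeast growth inhibition, normalised to vehicle-treated controls, in the mec2-1 strain exposed to compound.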

Experiment [3] is described as follows: NCI Yeast Anticancer Drug Screen. Data for the sgs1 mgt1 strain (AID 161).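 Also: 0% = growth of cultures given vehicle only.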 To be noted: S. cerevisiae sgs1 mgt1 strain, hits give high values. A digest of the protocol: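 Percent growth inhibition was derived by comparing compound-exposed mutant yeast with vehicle-exposed cultures. The strain carries alterations in DNA damage repair.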
Experiment [4] can be described thus: NCI Yeast Anticancer Drug Screen. Data for the cln2 rad14 strain (AID 165).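 Also: 0% = growth equal to vehicle treated cultures.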 Conditions: S. cerevisiae cln2 rad14 strain, hits give high values. A digest of the protocol: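 Relative to vehicle controls, growth inhibition of compound-treated cln2 rad14 yeast was recorded.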
Experiment [5] in a line: NCI Yeast Anticancer Drug Screen. Data for the bub3 strain (AID 167). Conditions: S. cerevisiae bub3 mutant strain, hits give high values. A digest of the protocol:
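Growth of a checkpoint-deficient yeast mutant is measured after compound exposure. Values represent inhibition relative to vehicle.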

Experiment [6] can be described thus: NCI Yeast Anticancer Drug Screen. Data for the mlh1 rad18 strain (AID 175). Conditions: S. cerevisiae mlh1 rad18 strain growth inhibition, hits give high values. In outline: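 Test agents were incubated with a yeast strain of defined genotype (DNA damage repair defect). Inhibition of growth was derived by comparison with vehicle-exposed cultures.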
[7] abbreviates: at 5.0 µM (retest, dose inferred, filed as 0.5).
The mark [8] stands for this setting: at 50.0 µM (retest, dose inferred, filed as 5.0).

Each structure is given as a SMILES string. Compounds without any hit were thinned out: in the full panel of roughly 79,000, 15% have a hit. Values without a mark were called inactive. Calls of active or inactive are those of the source. Rule as the data show it: active = growth inhibition above about 70%; inactive = the rest.

For the molecule `Cc1ccccc1C(=O)CN`, the growth inhibition was -3% in experiment [1] (setting [7]); -2% in experiment [1] (setting [8]); 16.4% in experiment [1] (at 50.0 µM); 0% in experiment [2] (setting [7]); -3% in experiment [2] (setting [8]); -6% in experiment [2] (at 50.0 µM). The growth inhibition in experiment [3] (setting [7]) was -1%; in experiment [3] (setting [8]), 0%; in experiment [3] (at 50.0 µM), -4.2%; in experiment [4] (setting [7]) it was -5%; in experiment [4] (setting [8]), -3%; in experiment [4] (at 50.0 µM), 81.3% (active). Besides, the growth inhibition was -2% in experiment [5] (setting [7]); -9% in experiment [5] (setting [8]); -13.1% in experiment [5] (at 50.0 µM); -1% in experiment [6] (setting [7]); -3% in experiment [6] (setting [8]); 12.9% in experiment [6] (at 50.0 µM).
On to `ClCCN(CCCl)c1ccc(CNCCCNCc2ccc(N(CCCl)CCCl)cc2)cc1`, for which the growth inhibition in experiment [1] (setting [7]) is -1%; in experiment [1] (setting [8]) it was 57%; in experiment [1] (at 50.0 µM), 94.7% (active); in experiment [2] (setting [7]), -13%; in experiment [2] (setting [8]), 7%; in experiment [2] (at 50.0 µM), 49%. In addition, the growth inhibition in experiment [3] (setting [7]) was -12%; in experiment [3] (setting [8]), 41%; in experiment [3] (at 50.0 µM) it was 99.1% (active); in experiment [4] (setting [7]), -2%; in experiment [4] (setting [8]) it was 37%; in experiment [4] (at 50.0 µM), 14.8%. Also, the growth inhibition in experiment [5] (setting [7]) was -3%; in experiment [5] (setting [8]) it was 38%; in experiment [5] (at 50.0 µM), 43%; in experiment [6] (setting [7]) it was 4%; in experiment [6] (setting [8]), 98% (active); in experiment [6] (at 50.0 µM), 99.2% (active).
Take `O=C(c1ccccc1)c1c(CC(O)c2ccncc2)n(C(=O)c2ccccc2)c2ccccc12` (configuration not stated): the growth inhibition is 18% in experiment [1] (setting [7]); 95% (active) in experiment [1] (setting [8]); 94% (active) in experiment [1] (at 50.0 µM); -2% in experiment [2] (setting [7]); 96% (active) in experiment [2] (setting [8]); 92.5% (active) in experiment [2] (at 50.0 µM). The growth inhibition was 8% in experiment [3] (setting [7]); 97% (active) in experiment [3] (setting [8]); 92.2% (active) in experiment [3] (at 50.0 µM); 18% in experiment [4] (setting [7]); 96% (active) in experiment [4] (setting [8]); 82.7% (active) in experiment [4] (at 50.0 µM). Also, the growth inhibition was -3% in experiment [5] (setting [7]); 98% (active) in experiment [5] (setting [8]); 92.2% (active) in experiment [5] (at 50.0 µM); 19% in experiment [6] (setting [7]); 95% (active) in experiment [6] (setting [8]); 93.8% (active) in experiment [6] (at 50.0 µM).
Consider `CC(=O)OC1C(=O)OCC23CCC4(C)OC4C2OC2CC(OC(=O)/C=C/C=C/C(=O)OCCC1C)C3(C)C21CO1` (configuration not stated), for which the growth inhibition is 99% (active) in experiment [1] (setting [7]); 99% (active) in experiment [1] (setting [8]); 92.6% (active) in experiment [1] (at 50.0 µM); 100% (active) in experiment [2] (setting [7]); 100% (active) in experiment [2] (setting [8]); 93.8% (active) in experiment [2] (at 50.0 µM). In addition, the growth inhibition in experiment [3] (setting [7]) was 99% (active); in experiment [3] (setting [8]), 99% (active); in experiment [3] (at 50.0 µM), 93.8% (active); in experiment [4] (setting [7]) it was 98% (active); in experiment [4] (setting [8]), 98% (active); in experiment [4] (at 50.0 µM) it was 92.5% (active). Further, the growth inhibition in experiment [5] (setting [7]) is 99% (active); in experiment [5] (setting [8]), 98% (active); in experiment [5] (at 50.0 µM) it was 92.6% (active); in experiment [6] (setting [7]), 100% (active); in experiment [6] (setting [8]) it was 99% (active); in experiment [6] (at 50.0 µM), 92.3% (active).
With `CCC[CH2][Sn]1([CH2]CCC)[O]N=Cc2ccccc2[O]1`, the growth inhibition in experiment [1] (setting [7]) was 46%; in experiment [1] (setting [8]) it was 94% (active); in experiment [1] (at 50.0 µM) it was 86.8% (active); in experiment [2] (setting [7]), 50%; in experiment [2] (setting [8]) it was 97% (active); in experiment [2] (at 50.0 µM), 90.5% (active). Also, the growth inhibition is 79% (active) in experiment [3] (setting [7]); 98% (active) in experiment [3] (setting [8]); 88.2% (active) in experiment [3] (at 50.0 µM); 62% in experiment [4] (setting [7]); 97% (active) in experiment [4] (setting [8]); 87.1% (active) in experiment [4] (at 50.0 µM). Besides, the growth inhibition is 85% (active) in experiment [5] (setting [7]); 98% (active) in experiment [5] (setting [8]); 90.1% (active) in experiment [5] (at 50.0 µM); 73% (active) in experiment [6] (setting [7]); 97% (active) in experiment [6] (setting [8]); 88.3% (active) in experiment [6] (at 50.0 µM).
Turning to `O=C1C=CC(=O)N1c1cccc2ccccc12` (tested in a mixture with another compound), the growth inhibition in experiment [1] (setting [7]) is -1%; in experiment [1] (setting [8]), 1%; in experiment [1] (at 50.0 µM), 10.3%; in experiment [2] (setting [7]), -39%; in experiment [2] (setting [8]), -1%; in experiment [2] (at 50.0 µM), 2.7%. Moreover, the growth inhibition was 0% in experiment [3] (setting [7]); 2% in experiment [3] (setting [8]); 9.1% in experiment [3] (at 50.0 µM); -1% in experiment [4] (setting [7]); 3% in experiment [4] (setting [8]); 15.8% in experiment [4] (at 50.0 µM). In addition, the growth inhibition in experiment [5] (setting [7]) was -8%; in experiment [5] (setting [8]) it was -5%; in experiment [5] (at 50.0 µM), 61%; in experiment [6] (setting [7]), -1%; in experiment [6] (setting [8]), -1%; in experiment [6] (at 50.0 µM), 12.2%.
For `Cc1ccc(C#CCN2CCCCC2)cn1`, the growth inhibition in experiment [1] (setting [7]) was -142%; in experiment [1] (setting [8]) it was -82%; in experiment [1] (at 50.0 µM) it was 4.45%; in experiment [2] (setting [7]), -77%; in experiment [2] (setting [8]), -47%; in experiment [2] (at 50.0 µM), 11.1%. Moreover, the growth inhibition in experiment [3] (setting [7]) was -64%; in experiment [3] (setting [8]), -22%; in experiment [3] (at 50.0 µM), 22.8%; in experiment [4] (setting [7]), -60%; in experiment [4] (setting [8]), -46%; in experiment [4] (at 50.0 µM), 69.2%. Also, the growth inhibition in experiment [5] (setting [7]) is -66%; in experiment [5] (setting [8]), -54%; in experiment [5] (at 50.0 µM), -0.5%; in experiment [6] (setting [7]) it was -138%; in experiment [6] (setting [8]) it was -87%; in experiment [6] (at 50.0 µM) it was 11.7%.
For `c1ccc(P(CCP(c2ccccc2)c2ccccc2)CCP(c2ccccc2)c2ccccc2)cc1`, the growth inhibition is 98% (active) in experiment [1] (setting [7]); 98% (active) in experiment [1] (setting [8]); 92.3% (active) in experiment [1] (at 50.0 µM); 94% (active) in experiment [2] (setting [7]); 94% (active) in experiment [2] (setting [8]); 93% (active) in experiment [2] (at 50.0 µM). Also, the growth inhibition in experiment [3] (setting [7]) was 92% (active); in experiment [3] (setting [8]), 92% (active); in experiment [3] (at 50.0 µM) it was 91% (active); in experiment [4] (setting [7]), 84% (active); in experiment [4] (setting [8]), 84% (active); in experiment [4] (at 50.0 µM), 5.95%. For the same molecule, the growth inhibition was 96% (active) in experiment [5] (setting [7]); 96% (active) in experiment [5] (setting [8]); 92.8% (active) in experiment [5] (at 50.0 µM); 95% (active) in experiment [6] (setting [7]); 95% (active) in experiment [6] (setting [8]); 91.8% (active) in experiment [6] (at 50.0 µM).
As to `S=C=Nc1cccc(Cl)c1`, the growth inhibition in experiment [1] (setting [7]) is -17%; in experiment [1] (setting [8]), 84% (active); in experiment [1] (at 50.0 µM) it was 85.2% (active); in experiment [2] (setting [7]), -7%; in experiment [2] (setting [8]), 90% (active); in experiment [2] (at 50.0 µM) it was 86% (active). The growth inhibition in experiment [3] (setting [7]) is -10%; in experiment [3] (setting [8]), 90% (active); in experiment [3] (at 50.0 µM), 88.8% (active); in experiment [4] (setting [7]), 35%; in experiment [4] (setting [8]), 65%; in experiment [4] (at 50.0 µM), 80.3% (active). For the same molecule, the growth inhibition in experiment [5] (setting [7]) was 7%; in experiment [5] (setting [8]), 89% (active); in experiment [5] (at 50.0 µM), 85.2% (active); in experiment [6] (setting [7]), 2%; in experiment [6] (setting [8]), 89% (active); in experiment [6] (at 50.0 µM) it was 79.3% (active).
